A selection: hits, their analogues and other compounds. The true share with any hit is near 2.2%.
C2C12 statin: suppressors of statin myotoxicity in C2C12 myotubes, primary screen, cell-based, single point, plate reader | C2C12 myotubes + simvastatin, ATP luminescence, 48 h; scaled: DMSO 0, geranylgeraniol control 100 | rescue of ATP level, % at 7.49 µM | 0.78% of 330,000 active | AID 602340, 2012;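 active means mean ATP rescue above about 67%, or every replicate alone reaching that limit, limit read from the data, passing the limit was not always enough; inconclusive means no clear call, values can overlap the other calls; inactive means mean under the limit and some replicate under it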;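 further: myotubes were challenged with 10 µM simvastatin during compound exposure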
DENV2 CPE rescue: inhibitors of DENV2 cytopathic effect, primary screen, cell-based, plate reader, single concentration; DENV2-infected cells, cytopathic effect rescue; CPE inhibition, % at 9.99 µM; 1.7% of 350,000 active; AID 651640, 2012; in the data active means CPE inhibition above about 20%, passing the limit was not always enough; inconclusive means no clear call, values can overlap the other calls; tested in BHK-21 cells
PGC1a acetyl inh: inhibitors of PGC1a acetylation signal, primary screen, cell-based, U2OS, AlphaScreen, inhibitor mode. inhibition, % at 15.6 µM. AlphaScreen anti-acetyl-lysine; with virally co-expressed GCN5 acetyltransferase. AID 651687, 2012. 0.17% of 350,000 active;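 active means every replicate shows inhibition of at least 40%; inconclusive means mean inhibition at least 40% but some replicate below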
miR-122 sensor: miR-122 Renilla sensor signal increase in Huh7, primary screen, miR-122 inhibitor project, cell-based, single point, plate reader; Huh7 miR-122 Renilla luciferase sensor, 48 h; neutral wells = 0, positive control = 100; activation (reporter increase), % at 12.5 µM; 0.3% of 340,000 active;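 active means mean replicate activation score at least 90 and every replicate individually at or above 90; inconclusive means only one of the two criteria met; inactive means neither criterion met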;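 further: higher luciferase means less miR-122 activity so hits act as miR-122 inhibitors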
PvdQ acylase: P. aeruginosa PvdQ acylase inhibitors, primary screen, biochemical, fluorescence, plate reader and imaging, single point | PvdQ acylase [Pseudomonas aeruginosa LESB58] | purified PvdQ acylase | inhibition, % at 10 µM | 0.063% of 340,000 active | AID 488965, 2010; in the data active means inhibition above about 30%, passing the limit was not always enough; inconclusive means no clear call, values can overlap the other calls
A number is an active result; n = inactive; u = inconclusive; x = not tested or not shown; ! = a repeat was not active.

SMILES	C2C12 statin	DENV2 CPE rescue	PGC1a acetyl inh	miR-122 sensor	PvdQ acylase
Nc1[nH]c(C(=O)c2ccc(Br)cc2)c(-c2ccccc2Br)c1C(=O)NCCc1c[nH]c2ccccc12	x	n	x	x	x
Cc1noc(C)c1NC(=O)Nc1cccc2c1O[C@H](CN(C)Cc1ccc(C(=O)O)cc1)[C@H](C)CN([C@H](C)CO)C2=O	n	n	n	n	x
CC(=O)n1cc([C@@H]2C=C(C(=O)NCc3ccccc3)O[C@H](OCc3ccc(CO)cc3)C2)c2ccccc21	n	45!	n	n	n
Cc1ccc(S(=O)(=O)Nc2ccc3c(c2)C(=O)N([C@@H](C)CO)C[C@@H](C)[C@@H](CN(C)S(=O)(=O)c2c(C)noc2C)OCCCC[C@@H](C)O3)cc1	x	28.4	n	n	x
Clc1cccc(Cl)c1CSc1nnc(-c2ccncc2)s1	n	70	n	x	n
CC(C)C#Cc1ccc2c(c1)O[C@H](CN(C)C(=O)C1CCCCC1)[C@H](C)CN([C@H](C)CO)S2(=O)=O	n	x	n	n	x
COc1ccc(NS(=O)(=O)c2cc(NC(=O)c3sccc3C)ccc2N2CCOCC2)cc1	n	n	n	188	n
N#C[C@@H]1[C@H](c2ccccc2C2=CCCCC2)[C@H](CO)N1C(=O)Cc1ccncc1	x	n	45	x	x
O=C(NN1C(=O)c2ccccc2C1=O)C1CC2CCC1C2 (stereo not given)	n	n	x	n	n
C[C@H]1CN([C@@H](C)CO)C(=O)Cc2cc(NC(=O)Nc3ccc4c(c3)OCO4)ccc2O[C@@H]1CN(C)S(C)(=O)=O	x	26.1	n	x	x
C#CCOCCOCCOCCNc1nc(N2CCN(C(=O)[C@H](CCC(=O)O)n3cc([C@@H](N)CO)nn3)CC2)nc(N2CCN(C(=O)[C@H](CCC(=O)O)n3cc([C@@H](N)CCSC)nn3)CC2)n1	n	n	n	n	n
C[C@@H]1CN([C@@H](C)CO)C(=O)c2cc(NS(=O)(=O)c3ccc(Cl)cc3)ccc2O[C@@H](C)CCCCO[C@@H]1CN(C)C(=O)Nc1cccc2ccccc12	142	n	n	n	x
O=C(C[C@@H]1C[C@H]2c3cc(NC(=O)c4ccc5c(c4)OCO5)ccc3O[C@H]2[C@H](CO)O1)NC1CCCC1	n	n	n	n	x
O=C(c1cccc(F)c1)N1CC[C@@H]2[C@@H](CO)Nc3ccc(C#Cc4ccccc4)cc3[C@@H]21	x	n	x	x	x
O=C(C[C@@H]1C[C@@H]2c3cc(NC(=O)c4ccc5c(c4)OCO5)ccc3O[C@@H]2[C@@H](CO)O1)NC1CCCC1	n	34	n	n	x
CCC(C)NS(=O)(=O)c1ccc(OC)c(Cl)c1Cl (stereo not given)	n	x	n	n	35
COc1cc2c(cc1OC)CN(C(=O)CCOc1ccccc1C)CC2	n	44	n	n	n
CC(C)C[C@@H]1CC2=C(C(=O)OC(C)(C)O2)[C@H](CCc2ccccc2)O1	x	29	x	x	x
O=[N+]([O-])c1cc([N+](=O)[O-])c(Oc2ccc(F)cc2)cc1NN1CCCCC1	n	n	n	n	n
COc1cc(S(=O)(=O)NC2CCCCC2)ccc1Cl	n	x	n	121.3	n
CO[C@H]1CN(C)C(=O)c2ccc(NC(=O)Nc3ccccc3)cc2OC[C@H](C)N(C(=O)CN(C)C)C[C@H]1C	n	n	n	n	x
C[C@@H]1CCCCO[C@@H](CN(C)S(=O)(=O)c2cccs2)[C@H](C)CN([C@@H](C)CO)C(=O)c2cc(NC(=O)c3ccccc3)ccc2O1	x	n	n	n	x
COc1cccc(CN(C(=O)Cc2c[nH]c3ccccc23)C(C(=O)NC2CCCCC2)c2cccs2)c1 (stereo not given)	n	x	n	240	n
C[C@@H]1CCCCO[C@@H](CN(C)C(=O)Nc2ccc(C(F)(F)F)cc2)[C@H](C)CN([C@@H](C)CO)C(=O)c2cc(NC(=O)c3ccncc3)ccc2O1	x	76	n	n	x
COc1ccccc1Nc1nc(N)nc(-c2oc3ccccc3c2C)n1	n	x	n	n	n
Cc1ccc(S(=O)(=O)N(C)C[C@H]2OCCCC[C@H](C)Oc3ccc(NS(=O)(=O)c4c(C)noc4C)cc3C(=O)N([C@@H](C)CO)C[C@@H]2C)cc1	x	42.8	n	n	x
O=C(/C=C/c1cccnc1)/C=C/c1cccnc1	n	n	80.5	n	n
CC1(C(=O)NCC2CC2)C=CC2(CCCCC2)N1C(=O)c1ccccc1 (stereo not given)	n	x	n	n	n
C[C@@H]1CN([C@H](C)CO)C(=O)c2cc(NC(=O)CCN3CCOCC3)ccc2O[C@@H]1CN(C)Cc1ccc(-c2ccccc2)cc1	n	n	n	n	x
CCC(=O)N1CC[C@@H]2[C@H](CO)Nc3ccc(C#Cc4cccc(OC)c4)cc3[C@@H]21	n	x	n	n	x
